Screening data from PubChem.
KB-3-1 tox = kills parental KB-3-1 adenocarcinoma cells; AID 1347075; Potency, µM (top dose mostly 46.1 µM), most hits filed as cytotoxic; KB-3-1 viability, CellTiter-Glo ATP luminescence, 72 h; 400,000 compounds, 1.4% hits; also: nearly all actives have a fitted effect of over 60% in size
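Viability of parental KB-3-1 cells, measured by CellTiter-Glo luminescence, followed a 72 h incubation at 37 °C with pinned compounds in phenol-red-free DMEM containing 10% FBS.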
PTAP TSG101 blk = blocks PTAP/TSG101 interaction to inhibit HIV-1 budding; 340,000 tested, under 10 active; AID 493005; Fluorescence polarization, FITC-PTAP peptide / Tsg101 binding; Potency, µM (doses to about 115 µM), hits mostly inhibitors; active = well fitted inhibition curve with a large enough effect in the main read-out, with a control signal flat, not every such curve was filed as active; inconclusive = small, poorly fitted or top-dose-only effect, or effect the other way, or a change in a side signal; inactive = no such curve, though single readings can be large or run the other way
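FP read-out: FITC-PTAP peptide, 50 nM final, binding Tsg101 binding domain, 10 uM final; 20 min, r.t.; 10 mM HEPES pH 7.5, 0.15 M NaCl, 0.01% Tween 20, 3 mM EDTA, 0.1 mM TCEP.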
RGS4 inh = inhibitors of human regulator of G protein signaling 4. P49798. Transcreener GDP fluorescence polarization, RGS4-accelerated GTP hydrolysis. Potency, µM (doses to about 114 µM), most hits filed as inhibitors. 390,000 compounds, 0.039% hits; also: nearly all actives have a fitted effect of over 75% in size
Target sequence (P49798 whole entry, looked up): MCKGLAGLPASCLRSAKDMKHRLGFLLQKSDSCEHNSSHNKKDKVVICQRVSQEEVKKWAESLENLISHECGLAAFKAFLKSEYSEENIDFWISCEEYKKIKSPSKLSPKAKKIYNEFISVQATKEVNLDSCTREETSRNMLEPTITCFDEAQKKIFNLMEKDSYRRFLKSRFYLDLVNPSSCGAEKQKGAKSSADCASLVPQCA
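MLSMR compounds (23 nl, pin-transferred) preincubated 10 min at room temperature with a 500nM (2x) first reagent, then RGS4 at 900nM (2x) plus Transcreener GDP mix added; fluorescence polarization (620/688 nm) read before and after 90 min at 30 °C.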
SW480 rereplic = induces DNA re-replication in SW480 colon adenocarcinoma cells; Potency, µM (doses to about 46.1 µM), hits mostly activators; 340,000 compounds, 1.8% hits; SW480 DNA re-replication, Hoechst DNA content imaging, 48 h; also: nearly all actives have a fitted effect of over 55% in size
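Treated cells incubate 48 hr (37 C, 5% CO2), are stained 40 min with Hoechst, and nuclear fluorescence is enumerated; a rise in nuclei with high DNA signal marks re-replication.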
KB-V1 MDR tox = KB-V1 MDR subline cytotoxicity. 400,000 compounds, 3.4% hits. Potency, µM (top dose mostly 46.1 µM), usual class: cytotoxic. KB-V1 MDR cells viability, CellTiter-Glo, 72 h. AID 1347076; also: nearly all actives have a fitted effect of over 60% in size
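Luminescent ATP read-out (CellTiter-Glo, 10 min) measures survival of drug-selected KB-V1 MDR cells after 72 h, 37 degrees C compound exposure. Medium: phenol-red-free DMEM, 10% FBS. Values from fitted concentration-response curves.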
MCF10A rereplic = induces DNA re-replication in MCF 10a normal breast cells; AID 624296; MCF 10A DNA re-replication, Hoechst nuclear intensity, 48 h; 350,000 compounds, 2.9% hits; Potency, µM (doses to about 46.1 µM), usual class: activators; also: nearly all actives have a fitted effect of over 50% in size
A number is an active result; . = inactive; ? = inconclusive. The list is not random: actives were taken first. Their share in the collection is about 6.6%. Unless noted, calls follow the shape of the dose curve; as a rule, active = well fitted curve in the direction sought with a large enough effect; inconclusive = small, poorly fitted or top-dose-only effect, or another doubt; inactive = no such curve, though single readings can be large; an effect the other way counts as inactive or inconclusive.

SMILES	KB-3-1 tox	PTAP TSG101 blk	RGS4 inh	SW480 rereplic	KB-V1 MDR tox	MCF10A rereplic
COC(=O)c1ccc(C)c(NS(=O)(=O)c2ccc3c(c2)OCCO3)c1	2.3µM	.	.	.	1.2µM	.
O=C(CSc1nc2ccccc2[nH]1)NCc1ccco1	.	.	.	.	.	?
CC(C)c1nc(SCC(=O)Nc2nccs2)c2ccccc2n1	.	.	.	.	.	.
Cc1oc(-c2ccc(-c3ccccc3)cc2)nc1CN1CCN(CC(=O)N(C)C)CC1	.	.	.	.	.	.
CC1=Nc2ccccc2/C1=C/c1c(C)[nH]c2ccccc12	?	.	.	10µM	.	0.82µM
O=C(N/N=C/c1sc2ccccc2c1O)c1ccccc1	.	?	.	2.6µM	?	?
COc1cccc(OC)c1OC(=O)C1CC(=O)N(c2ccc3c(c2)OCCO3)C1 (centres undefined)	.	.	.	.	?	.
COCCNc1nc2sc3c(c2c(=O)n1Cc1ccco1)CCCCC3	.	.	.	.	.	8.2µM
